# Shown is part of a subset that was picked to be rich in hits.
# AMA1-RON2 inh – inhibitors of Plasmodium falciparum AMA1-RON2 interaction. AlphaScreen AMA1-biotinylated RON2 peptide binding. 0.2% of 360,000 active. Potency, µM (series often up to 58.2 µM), actives largely listed as inhibitors. AID 720542; active = well fitted inhibition curve with a large enough effect; inconclusive = small, poorly fitted or top-dose-only effect; inactive = no such curve, though single readings can be large or run the other way; also: nearly all actives have a fitted effect of over 45% in size
#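 AMA1 (3D7) with his tag at 25 nM final met compounds first, then biotinylated RON2 peptide at 25 nM; detection used donor plus acceptor beads, 10 µg/mL apiece, read by AlphaScreen after 30 min at room temperature.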
# Shiga toxin inh – inhibitors of Shiga toxin in Vero cells. Vero cells, Shiga toxin protein synthesis inhibition reporter. inhibition, % at 38.7 µM. 9.2% of 290,000 active. AID 2315; in the data active = inhibition mostly above about 28%, no sharp cut-off; inactive = mostly below about 43%
# CHX counter – affects cycloheximide protein synthesis inhibition readout, counter-screen; 12% of 300,000 active; cell reporter, cycloheximide protein synthesis inhibition counterscreen; max response, %; in the data active = max response mostly above about 13%, no sharp cut-off; inactive = mostly below about 14%; also: read at 38.3 µM for the half of the compounds with a filed dose
# MARV entry inh – Marburg virus entry inhibition | AID 540276 | 1.8% of 300,000 active | Potency, µM (series often up to 37.8 µM), most hits filed as inhibitors | Marburg virus pseudotyped entry inhibition, cell reporter; calls by dose curve; tested in HEK293 cells
# Lassa entry inh – inhibitors of Lassa virus binding or cell entry; AID 540256; Potency, µM (highest dose often 37.9 µM), usual class: inhibitors; Lassa virus pseudotype entry inhibition, cell reporter; 1.2% of 300,000 active; calls by dose curve; tested in HEK293 cells; also: nearly all actives have a fitted effect of over 50% in size
# Hits are given with their value; . = inactive; ? = inconclusive; / = no result shown; ! = a repeat was not active.
SMILES,AMA1-RON2 inh,Shiga toxin inh,CHX counter,MARV entry inh,Lassa entry inh
O=C(N/N=C/c1ccc2cccnc2c1)c1ccco1,.,71.6,.,?,?
COc1ccccc1CCNC(=O)C(=O)NCC(c1ccco1)S(=O)(=O)c1ccccc1 (stereo not given),/,/,/,/,.
Cc1nc2ccc(NC(=O)C3COc4ccccc4O3)cc2s1 (stereo not given),.,84.5,40.9,/,/
CC(=O)Nc1cccc(-c2cnc(NC(C)=O)cn2)c1,.,/,/,/,/
CCOC(=O)c1cnc(NCc2ccccc2)nc1C,.,55,44,?,.
CCc1c(C)[nH]n(-c2nc(-c3ccccc3)cs2)c1=O,.,.,.,.,.
COc1cc(/C=N/N=C(/N)c2nonc2N)cc(Br)c1OCc1cccc(C)c1,.,.,21,?,.
O=C(Nc1ccc(Cl)cc1Cl)Nn1cnnc1,.,.,.,/,/
Cc1ccc2onc(CNC(=O)N(C)Cc3ccccc3)c2c1,/,/,/,/,.
CS(=O)(=O)Nc1ccc(C2=NN(C(=O)c3ccco3)C(c3ccco3)C2)cc1 (stereo not given),.,.,.,.,?
O=C(O)c1cc(Nc2cc(Cl)c3nonc3c2[N+](=O)[O-])ccc1O,.,.,.,/,/
CCc1ccc2[nH]c(=O)c(CN(Cc3ccc(OC)cc3)Cc3nnnn3CCOC)cc2c1,.,.,.,14.1µM,?
O=C(N/N=C/c1ccco1)c1ccccc1OCc1ccccc1Cl,.,.,19,?,.
O=C(NCCc1ccccc1)c1ccccc1NC(=O)C1CC=CCC1C(=O)O (stereo not given),.,70,61,?,.
N#Cc1nc(-c2ccccc2Cl)oc1N1CCCCC1,?,128.7,24.1,.,.
Cc1cc(C)c(C(=O)COC(=O)CCn2c(C)csc2=O)cc1C,?,/,/,?,.
CC(=O)c1ccc(OCc2cc(=O)n3ccsc3n2)cc1,.,63,38,?,.
COc1cccc(/C=N/NC(=S)Nc2cccc(C(=O)O)c2)c1O,.,.,.,5.8µM,5.8µM
CCCC(=O)Nc1ccc(NC(=O)c2ccco2)cn1,.,27,18,.,.
Cc1ccc(-c2noc(-c3ccccc3C(=O)NCc3ccco3)n2)cc1,.,63,33,?,.
COC(=O)[C@@]1(Cc2ccc(OC)cc2)[C@H]2c3cc(C(=O)N4CCCC4)n(Cc4ccsc4Br)c3C[C@H]2CN1C(=O)c1ccccc1,.,/,/,/,/
Fc1ccc(-c2nnc(NC3=NCCCCC3)o2)cc1,.,.,.,?,1µM
Cc1[nH]n(-c2ccccc2)c(=O)c1/C=N/c1nn[nH]n1,.,.,.,.,.
CCC(=O)N1CCN(c2ccc(NC(=O)c3ccc4c(c3)OCCO4)cc2)CC1,.,.,19,.,?
CCc1ccccc1Nc1nn2c(=O)c3ccc(C(=O)NCc4cccs4)cc3nc2s1,/,/,/,/,.
SMILES,AMA1-RON2 inh,Shiga toxin inh,CHX counter,MARV entry inh,Lassa entry inh
O=C(CSc1nc2ccccc2nc1Cc1ccccc1)Nc1ccc2c(c1)OCO2,/,/,/,/,.
CC1CCC2(CC1)NC(=O)N(NC(=O)c1cccs1)C2=O (stereo not given),.,/,/,/,/
O=C(Cc1nn[nH]n1)NCc1ccccc1Cl,.,.,.,.,.
COC(=O)[C@H]1[C@H]2C[C@@H]3c4[nH]c5cc(OC)ccc5c4CCN3C[C@H]2C[C@@H](OC(=O)c2cc(OC)c(OC)c(OC)c2)[C@@H]1OC,.,/,/,10µM,7.3µM
Cc1csc(=O)n1CC(=O)OCc1cccc2ccccc12,.,79,45,.,.
CN(C)CC1CCC/C(=C/c2ccc(Cl)cc2)C1=O (stereo not given),.,/,/,.,?
CCOC(=O)C(C(C)=O)c1c(Br)c(O)c(O)c2c(C(=O)c3ccc(C)cc3)coc12 (stereo not given),.,.,19,2.3µM!,.
O=C(c1cnccn1)N1CCc2ccccc2C1,.,.,.,.,.
CC1CCCN(c2nc3c(-c4ccc(Cl)cc4)nnn3c3ccccc23)C1 (stereo not given),/,/,/,.,?
CCn1cc(Cl)c(C(=O)Nc2cc(C(=O)OC)cc(C(=O)OC)c2)n1,.,.,.,?,.
Cc1ccc2oc(=O)c(/C=C(\O)c3cccs3)nc2c1,.,77.1,72.4,.,.
O=C(O)c1ccc(COc2c(F)c(F)c(F)c(F)c2F)o1,.,.,.,.,.
Cc1ccc(CSc2nc(=O)c3c(C)cc(C)nc3n2C2CC2)cc1,/,/,/,/,.
N#CC(C#N)=Cc1ccc(NC(=O)c2ccc(Br)cc2)cc1,.,75,47,.,.
CN(Cc1ccccc1)S(=O)(=O)c1ccc(N2CCOCC2)nc1,.,.,.,.,.
O=C(c1cn(-c2ccccc2)nc1-c1cccs1)N1CCN(c2ccccn2)CC1,.,43,16,.,.
C=CCN1CCN(C(=O)c2cc3c(s2)CCCC3)CC1,.,.,15,?,.
CC(/C=N/NC(=O)Cn1cnc2ccccc21)=C\c1ccccc1,.,.,.,.,?
O=C(N/N=C/c1ccc(Cl)cc1Cl)c1ccc(-n2cnnn2)cc1,.,/,/,/,/
CC(NC(=O)c1ccccc1F)c1nnc(SCC(=O)NC2=NCCS2)n1C (stereo not given),.,.,.,.,.
Cc1cccn2c(=O)c(C(=O)NCc3ccccc3Cl)c(O)nc12,/,/,/,.,/
